Screens from PubChem.
TROY NFkB inh: inhibitors of TROY-driven NF-kB signaling, primary screen, Q293 LMP1-TROYcd cells, NF-kB luciferase, uHTS. Q293 LMP1-TROYcd NF-kB luciferase reporter, 4 h. inhibition, % at 10 µM. 360,000 tested, 0.98% active;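 active = compounds whose plate-normalised and pattern-corrected inhibition of the luciferase reporter signal at the single screening dose is 50% or more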
CF NFkB block: inhibitors of PAF-induced NF-kB signaling, primary screen, cell-based, GFP fluorescence, uHTS; KKLEB NF-kB-GFP reporter, GFP fluorescence overnight; inhibition, % at 5 µM; 360,000 tested, 0.86% active; AID 588850, 2011;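 active = at least 50% inhibition at 5 µM, scaled per plate between neutral and stimulator controls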;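 also: PAF is a Pseudomonas aeruginosa culture filtrate used as stimulus; plate controls were PAF-stimulated DMSO wells for no effect and unstimulated DMSO wells for full effect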
KKLEB cytotox: cytotoxicity in KKLEB CF airway cells, primary screen, cytotoxicity control for CF NF-kB inhibitor project, cell-based, uHTS, fluorescence assay plates | activity change (cytotoxicity), % at 5 µM | KKLEB CF airway cells viability, ATPlite luminescence, overnight; stronger effect = lower value; cells stimulated with P. aeruginosa culture filtrate | 360,000 tested, 0.36% active;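 active = corrected activity change at or below -50% at 5 µM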
HIF-2a block: HIF-2a reporter inhibitors, primary screen, luminescence, 786-0 RCC cells | 786-0 RCC cells HIF-2a reporter, luciferase luminescence, overnight | inhibition, % at 18.8 µM | 360,000 tested, 0.72% active | AID 624352, 2012;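 active = inhibition of the luminescence signal of 40% or more relative to plate controls, in a single-dose primary screen at 18.75 µM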
TWEAK-Fn14 inh: inhibitors of TWEAK-Fn14 signaling, primary screen, luciferase reporter cells, uHTS | TWEAK-stimulated Fn14 reporter cells, luciferase luminescence, 8 h | inhibition, % at 10 µM | 360,000 tested, 2% active; in the data active = inhibition above about 50%
Peg3 promoter: Peg3 promoter-driven luciferase inhibitors, primary screen, cell-based, HeLa, luciferase luminescence. HeLa PEG-Prom luciferase reporter, overnight. inhibition, % at 20 µM. 360,000 tested, 1.7% active;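 active = inhibition of at least 50% at 20 µM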
* = called active by the depositor; . = no result given; ! = a repeat was not active. A selection: hits, their analogues and other compounds. The true share with any hit is near 4%.

SMILES | TROY NFkB inh | CF NFkB block | KKLEB cytotox | HIF-2a block | TWEAK-Fn14 inh | Peg3 promoter
Cc1ccc(/C=C/C(=O)NC2=NCCS2)cc1 | 28.8 | -1.4 | -7.8 | -21.4 | 51.5* | -194.7
CCc1nc2nc(C)c(NS(=O)(=O)c3ccc(Cl)s3)c(=O)n2[nH]1 | -18.6 | 6.9 | 3.0 | 8.1 | 14.3 | 8.7
Cc1ccc(NN=C2c3ccccc3-c3ccccc32)cc1 | 51.6* | 19.3 | -8.2 | -151.8 | 39.6 | -161.0
CC(C)(C)NC(=O)CSc1nsc(SCC(=O)NC(C)(C)C)c1C#N | -0.6 | -17.0 | 5.3 | 2.3 | -19.8 | 18.4
COc1ccc(Nc2nc(N3CCCC3)c3ccccc3n2)cc1 | 46.0 | -36.1 | 0.8 | 6.3 | 6.1 | 60.2*
Cc1[nH]nc2c1C(c1cccs1)C(C#N)=C(N)O2 (configuration not stated) | 8.2 | 5.3 | -10.9 | 26.4 | 4.8 | 15.8
COc1ccc(N2CCN(C(=O)CSc3nnc4n3C(C)(C)Cc3ccccc3-4)CC2)cc1 | 1.8 | -5.7 | -0.3 | 2.8 | 10.5 | 17.2
O=C1Nc2ccccc2N(O)N1c1cc(-c2ccccc2Cl)no1 | 1.4 | -3.8 | -5.9 | -5.3 | 55.1* | 0.9
Cc1ccc(NC(=O)CSc2nnc3c(n2)[nH]c2ccccc23)cc1 | 4.1 | -3.3 | -1.4 | 3.6 | 8.0 | 3.6
NC(=O)c1nsc(C(=O)N(CC(=O)NC2CCCCC2)c2ccc(Cl)cc2)c1N | -9.1 | -12.7 | 1.5 | 11.0 | 36.2 | 0.8
Cc1ccn(CCC(=O)Nc2ccc3c(c2)OCO3)n1 | -30.2 | -12.5 | 4.1 | -50.6 | -18.5 | -62.0
c1ccc2nc(-c3nc4ccccc4o3)ccc2c1 | 58.3* | -39.7 | -26.7 | 17.3 | 93.6* | 18.9
CC(C)Cn1nc(C(=O)NCc2ccccc2CN2CCCC2)c2ccccc2c1=O | 18.6 | -6.8 | -1.3 | 16.6 | -1.9 | -1.1
c1csc(CNc2ccc3c(c2)OCCO3)c1 | 29.6 | -16.1 | -0.6 | -49.6 | 62.6* | -23.2
O=C(Cc1cccs1)NCC1CCCO1 (configuration not stated) | 7.9 | -16.2 | 6.5 | 28.8 | 51.0* | 5.0
O=C(Nc1ccccc1C(=O)O)c1cccc(NC(=O)c2ccccc2Cl)c1 | 1.5 | 6.8 | 7.1 | 11.3 | 12.6 | -5.0
CC1(C)CC(=O)C=C(Nc2ccc3c(c2)OCCO3)C1 | 49.7 | -7.8 | 4.6 | 26.8 | 69.9* | -32.7
COc1cccc(-c2nn(C)c3sc(C(=O)N4CCOCC4)cc23)c1 | -29.5 | -24.2 | -7.2 | -3.8 | -32.4 | 1.6
Cc1cccc(C(P(=O)(c2ccccc2)c2ccccc2)P(=O)(c2ccccc2)c2ccccc2)n1 | -0.5 | 8.4 | 6.4 | 9.8 | 79.2* | 6.9
COc1ccc(-c2cc(=O)c3cc(OC)ccc3o2)cc1 | 6.9 | -12.8 | -51.1* | -88.9 | 64.5* | -85.2
CC(=O)c1ccc(OCc2cc(C(=O)N3CC4C[C@@H]5CC3C[C@H](C4)C5)no2)cc1 | -32.1 | -9.5 | -9.0 | -264.2 | -20.1 | -322.3
CSc1nnc(N(CCC#N)CCC#N)s1 | -6.1 | -6.3 | 6.4 | 11.9 | -5.6 | 3.4
O=C1/C(=C/c2ccc(N3CCOCC3)o2)SC(=Nc2ccccc2)N1CCc1c[nH]c2ccccc12 | 17.4 | -20.7 | -51.3* | 92.6* | 90.5* | 102.0*
COCC(C)n1c(C)cc(C(=O)COC(=O)c2oc3ccccc3c2C)c1C (configuration not stated) | 6.9 | -0.3 | 7.6 | -82.3 | -5.5 | -72.0
O=C(CNC(=O)C1CC1)Nc1ccc(F)c(F)c1F | -18.1 | 23.0 | 11.1 | 13.4 | 3.2 | 0.1
SMILES | TROY NFkB inh | CF NFkB block | KKLEB cytotox | HIF-2a block | TWEAK-Fn14 inh | Peg3 promoter
O=[N+]([O-])c1cc(Cc2ccccc2)cc(C=Nc2ccc(N3CCOCC3)cc2)c1O | 29.1 | 39.9 | 32.3 | 32.1 | 8.2 | 5.3
C[n+]1c2n(c3ccccc31)N=C(c1ccc(-c3ccccc3)cc1)CS2 | 19.9 | 24.7 | -20.3 | -2.9 | 54.1* | 1.0
NS(=O)(=O)c1ccc(CCNC(=O)COC(=O)c2ccc([N+](=O)[O-])o2)cc1 | 8.1 | 4.8 | -1.9 | 4.4 | 5.1 | 5.5
O=C(CN(Cc1ccccc1F)C(=O)c1csnn1)NC1CCCCC1 | -1.0 | -8.9 | 1.5 | 56.6* | -1.1 | 4.5
CCCCCCCCCc1nc2sc3c(c2c(=O)n1NC(=O)c1ccccc1[N+](=O)[O-])CC(C)(C)OC3 | 58.2* | 43.5 | -32.9 | -0.7 | 49.1 | 31.3
Cc1cc(C)cc(Nc2ncc3c(n2)CCCC3=O)c1 | 16.4 | -11.0 | 6.5 | -43.1 | 71.1* | -48.8
O=C(NCCn1cc(SCc2ccccc2)c2ccccc21)c1c(F)cccc1F | 22.1 | 15.1 | 2.7 | -107.6 | 50.3* | -2.4
CCCCN1C(=O)C(=O)N(CC(=O)Nc2sc(CC)cc2C(=O)OCC)C1=O | -3.8 | -8.5 | 4.0 | 3.0 | -12.8 | -7.5
O=C(CCl)NC(=O)NC12CC3CC(CC(C3)C1)C2 | 7.6 | 1.3 | -10.9 | 20.0 | -19.0 | 63.1*
CN(C)c1ccc(/C=C/C(=O)c2ccc(O)cc2)cc1 | -37.2 | -28.0 | -11.6 | -157.8 | -15.6 | -244.6
COC(=O)[C@H](CCSC)NS(=O)(=O)c1ccccc1Br | 1.3 | -39.3 | 5.5 | 3.7 | 20.2 | -11.6
CCOC(=O)N1CCN(S(=O)(=O)c2ccc(C)cc2)CC1 | 17.8 | -6.0 | 12.2 | 18.6 | 77.2* | 16.0
CC(=O)Nc1nc(C)c(-c2csc(Nc3ccc(O)cc3)n2)s1 | 10.1 | 78.1* | -17.2 | 0.4 | 0.0 | 36.5
Cc1ccc(OCCCCN2CCC(C)CC2)c(Br)c1 | -9.2 | -9.4 | 5.2 | 13.5 | -1.4 | 8.9
